# Experimental data as given in PubChem BioAssay (EPA / NIEHS).
# Calls of active or inactive are those of the source. How the source made its calls: active means hit-call score of the fitted dose curve at least 0.9, where 1 is the maximum; inactive means score below 0.9.
# Columns and labels:
# [1] = APR_HepG2_P-H2AX_72hr: Apredica 72-hour HepG2 Assay for H2AX Phosphorylation (AID 2282916); conditions: imaging, actives raise or lower the signal;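 further: phospho-histone H2A.x immunostain intensity per cell marking DNA damage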
# Outline: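 Phospho-histone H2A.x immunofluorescence, multiplexed with Hoechst and c-Jun, quantified by high-content imaging. Compounds applied to HepG2 for 72 h across ten concentrations (0.39–200 uM, 0.5% DMSO), in duplicate; DMSO baseline.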
# [2] = APR_HepG2_MitoMembPot_72hr: Apredica 72-hour HepG2 Assay for Mitochondrial Membrane Potential (AID 2282917); conditions: imaging, actives raise or lower the signal
# Outline: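 HepG2 cells dosed 72 hr with compound at 0.39–200 uM in duplicate, 0.5% v/v DMSO final. Mitochondria stained with 250 nM MitoTracker Red CMXRos for 30 min before formaldehyde fixation, imaged by high-content fluorescence; bidirectional fit versus DMSO.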
# [3] = APR_HepG2_MitoticArrest_72hr: Apredica 72-hour HepG2 Assay for Mitotic Arrest (AID 2282918); conditions: high-content imaging, actives raise or lower the signal
# Outline: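 HepG2, 72 hr exposure, 0.39–200 uM in duplicate, 0.5% v/v DMSO final. Formaldehyde-fixed, Triton-permeabilized, anti-phospho-histone H3/FITC plus Hoechst. ArrayScan imaging at 20x; curves fit bidirectionally against DMSO baseline.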
# [4] = APR_HepG2_MicrotubuleCSK_72hr: Apredica 72-hour HepG2 Assay for Microtubule CSK Stabilty (AID 2282919); conditions: HepG2 microtubule cytoskeleton, high-content imaging, actives raise or lower the signal
# Outline: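 HepG2, 72 hr cmpd exposure, 0.39–200 uM (10 pts, duplicate), 0.5% DMSO. 3.7% formaldehyde fix, 0.5% Triton perm, anti-alpha-tubulin/Cy5 plus Hoechst. HCS fluorescence intensity; bidirectional fit vs DMSO baseline; taxol as positive control.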
# [5] = APR_HepG2_P-H2AX_24hr: Apredica 24-hour HepG2 Assay for H2AX Phosphorylation (AID 2282920); conditions: high-content imaging, actives raise or lower the signal
# Outline: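 HCS fluorescence imaging of phospho-H2A.x immunostain (with Hoechst 33342 nuclear counterstain) in HepG2 after 24 hr compound exposure; 10 concentrations, 0.39–200 uM, duplicate wells, 0.5% v/v DMSO. Gain or loss of signal fitted relative to DMSO baseline.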
# [6] = APR_HepG2_StressKinase_72hr: Apredica 72-hour HepG2 Assay for Stress Kinase (AID 2282921); conditions: HepG2 stress kinase (phospho-c-Jun) imaging, actives raise or lower the signal
# Outline: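 Stress kinase signal is phospho-c-Jun immunofluorescence (1:500 primary, Cy3 secondary) in fixed, permeabilized human HepG2 cells imaged at 20x. Exposure lasted 72 hr over ten concentrations from 0.39 to 200 uM, 0.5% DMSO, in duplicate. Bidirectional fit versus DMSO.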
# [7] = APR_HepG2_StressKinase_24hr: Apredica 24-hour HepG2 Assay for Stress Kinase (AID 2282922); conditions: HepG2 stress kinase (phospho-c-Jun) imaging, actives raise or lower the signal
# Outline: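 Read-out: phospho-c-Jun immunofluorescence (Cy3 secondary) quantified by high-content imaging at 20x, nuclei defined by Hoechst 33342. Human HepG2 liver cells dosed 24 hr, 0.39–200 uM, DMSO 0.5% v/v; gain or loss of signal fitted relative to DMSO.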
# [8] = APR_HepG2_MitoMass_72hr: Apredica 72-hour HepG2 Assay for Mitochondrial Mass (AID 2282924); conditions: high-content imaging, actives raise or lower the signal;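 further: MitoTracker Red CMXRos stain intensity per cell imaged as mitochondrial mass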
# Outline: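 Read-out: MitoTracker Red fluorescence intensity from automated imaging (20x, six fields per well) in human HepG2 liver cells. Dosing ran 72 hr, 0.39–200 uM, 0.5% DMSO; bidirectional curve fitting versus DMSO baseline.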
# [9] = APR_HepG2_NuclearSize_72hr: Apredica 72-hour HepG2 Assay for Nuclear Size (AID 2282925); conditions: high-content imaging, actives raise or lower the signal
# Outline: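 Read-out: nuclear diameter from Hoechst 33342 images (ArrayScan, 20x, six fields/well), via cell-cycle image analysis. HepG2 were dosed 0.39–200 uM for 72 hr in 0.5% DMSO. Bidirectional fit relative to DMSO.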
# [10] = APR_HepG2_p53Act_72hr: Apredica 72-hour HepG2 Assay for p53 Activation (AID 2282923); conditions: high-content imaging, actives raise or lower the signal;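 further: average cellular p53 protein immunofluorescence intensity in HepG2 cells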
# Outline: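 After 72 h with compound (ten points, 0.39 to 200 uM, final DMSO 0.5% v/v), fixed HepG2 cells were labelled with sheep anti-p53 and Hoechst 33342 and imaged; gain or loss versus DMSO scored.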
smiles,measurement,setting,value
O=C(O)c1cccnc1,outcome,[1],inactive
same,outcome,[2],inactive
same,AC50,[3],116 µM (active)
same,outcome,[4],inactive
same,outcome,[5],inactive
same,outcome,[6],inactive
same,outcome,[7],inactive
same,outcome,[8],inactive
same,outcome,[9],inactive
OCC(O)CO,outcome,[1],inactive
same,outcome,[2],inactive
same,outcome,[3],inactive
same,outcome,[4],inactive
same,outcome,[5],inactive
same,outcome,[6],inactive
same,outcome,[7],inactive
same,outcome,[10],inactive
same,outcome,[8],inactive
same,outcome,[9],inactive
Nc1nc(Cl)nc2c1ncn2[C@H]1C[C@H](O)[C@@H](CO)O1,AC50,[1],0.0288 µM (active)
same,outcome,[2],inactive
same,AC50,[3],0.089 µM (active)
same,outcome,[4],inactive
same,AC50,[5],0.551 µM (active)
same,outcome,[6],inactive
same,outcome,[7],inactive
same,AC50,[10],0.038 µM (active)
same,outcome,[8],inactive
same,outcome,[9],inactive
CCCCCCC(CCCCCCCCCCC(=O)OCC(COC(C)=O)OC(C)=O)OC(C)=O (stereo unspecified),outcome,[1],inactive
same,outcome,[2],inactive
same,AC50,[3],39.8 µM (active)
same,outcome,[4],inactive
same,outcome,[5],inactive
same,outcome,[6],inactive
same,outcome,[7],inactive
same,outcome,[10],inactive
same,outcome,[8],inactive
same,outcome,[9],inactive
O=C1OC(c2ccc(O)cc2)(c2ccc(O)cc2)c2ccccc21,AC50,[1],31 µM (active)
same,outcome,[2],inactive
same,AC50,[3],50.9 µM (active)
same,AC50,[4],97.3 µM (active)
same,AC50,[5],73.3 µM (active)
same,AC50,[6],40 µM (active)
same,outcome,[7],inactive
same,AC50,[10],29.2 µM (active)
same,AC50,[8],102 µM (active)
same,outcome,[9],inactive
CCCCC(CC)COC(=O)CCCCCCCC(=O)OCC(CC)CCCC (stereo unspecified),outcome,[1],inactive
same,outcome,[2],inactive
same,outcome,[3],inactive
same,outcome,[4],inactive
same,outcome,[5],inactive
same,outcome,[6],inactive
same,outcome,[7],inactive
same,outcome,[10],inactive
same,outcome,[8],inactive
same,outcome,[9],inactive
COC(=O)CCCC(=O)OC,outcome,[1],inactive
same,outcome,[2],inactive
same,outcome,[3],inactive
same,outcome,[4],inactive
same,outcome,[5],inactive
same,outcome,[6],inactive
same,outcome,[7],inactive
same,outcome,[10],inactive
same,outcome,[8],inactive
same,outcome,[9],inactive
CCCCCCCC(=O)OC,outcome,[1],inactive
same,outcome,[2],inactive
same,outcome,[3],inactive
same,outcome,[4],inactive
same,outcome,[5],inactive
same,outcome,[6],inactive
same,outcome,[7],inactive
same,outcome,[10],inactive
same,outcome,[8],inactive
same,outcome,[9],inactive
NC(=Nc1ccccc1)Nc1ccccc1,AC50,[1],22.4 µM (active)
same,outcome,[2],inactive
same,AC50,[3],22.8 µM (active)
same,AC50,[4],34 µM (active)
same,outcome,[5],inactive
same,AC50,[6],10.3 µM (active)
same,outcome,[7],inactive
same,AC50,[10],23.4 µM (active)
same,outcome,[8],inactive
same,outcome,[9],inactive
CCCCOC(=O)CCCCC(=O)OCCCC,outcome,[1],inactive
same,outcome,[2],inactive
same,outcome,[3],inactive
same,outcome,[4],inactive
same,outcome,[5],inactive
same,outcome,[6],inactive
same,outcome,[7],inactive
same,outcome,[8],inactive
same,outcome,[9],inactive
CCN(CC)CCOc1ccc(C(=C(Cl)c2ccccc2)c2ccccc2)cc1,AC50,[1],5.35 µM (active)
same,outcome,[2],inactive
same,AC50,[3],11.4 µM (active)
same,AC50,[4],61.2 µM (active)
same,AC50,[5],10.5 µM (active)
same,outcome,[6],inactive
same,outcome,[7],inactive
same,AC50,[8],77.9 µM (active)
same,outcome,[9],inactive
CCCCC(CC)COP(=O)(OCC(CC)CCCC)OCC(CC)CCCC (stereo unspecified),AC50,[1],46.1 µM (active)
same,outcome,[2],inactive
same,AC50,[3],31.5 µM (active)
same,AC50,[4],51.5 µM (active)
same,AC50,[5],68 µM (active)
same,outcome,[6],inactive
same,AC50,[10],42.5 µM (active)
same,outcome,[8],inactive
same,outcome,[9],inactive
S=c1[nH]c2ccccc2s1,outcome,[1],inactive
same,AC50,[2],97.3 µM (active)
same,outcome,[3],inactive
same,outcome,[4],inactive
same,outcome,[5],inactive
same,outcome,[6],inactive
same,outcome,[10],inactive
same,outcome,[8],inactive
same,outcome,[9],inactive
O=C1CCCCC1,outcome,[1],inactive
same,outcome,[2],inactive
same,outcome,[3],inactive
same,outcome,[4],inactive
same,outcome,[5],inactive
same,outcome,[6],inactive
same,outcome,[7],inactive
same,outcome,[8],inactive
same,outcome,[9],inactive
Cc1ccc(C(C)(C)C)c(O)c1,AC50,[1],105 µM (active)
same,AC50,[2],111 µM (active)
same,AC50,[3],100 µM (active)
same,outcome,[4],inactive
same,AC50,[5],110 µM (active)
same,outcome,[6],inactive
same,outcome,[10],inactive
same,outcome,[8],inactive
same,outcome,[9],inactive
NC1CCCCC1,outcome,[1],inactive
same,outcome,[2],inactive
same,outcome,[3],inactive
same,outcome,[4],inactive
same,outcome,[5],inactive
same,outcome,[6],inactive
same,outcome,[7],inactive
same,outcome,[8],inactive
same,outcome,[9],inactive
C/C=C/C=C/C(=O)O,AC50,[1],93 µM (active)
same,outcome,[2],inactive
same,AC50,[3],98.2 µM (active)
same,outcome,[4],inactive
same,outcome,[5],inactive
same,outcome,[6],inactive
same,outcome,[7],inactive
same,AC50,[8],47.5 µM (active)
same,AC50,[9],60.7 µM (active)
CC(C)c1cccc(C(C)C)c1NC(=O)NS(=O)(=O)c1cc(C(C)(C)O)co1,outcome,[1],inactive
same,outcome,[2],inactive
same,outcome,[3],inactive
same,outcome,[4],inactive
same,outcome,[5],inactive
same,outcome,[6],inactive
same,outcome,[10],inactive
same,outcome,[8],inactive
same,outcome,[9],inactive
Cc1occc(=O)c1O,outcome,[1],inactive
same,outcome,[2],inactive
same,outcome,[3],inactive
same,outcome,[4],inactive
same,outcome,[5],inactive
same,outcome,[6],inactive
same,outcome,[7],inactive
same,outcome,[8],inactive
same,outcome,[9],inactive
CC(N)=O,outcome,[1],inactive
same,outcome,[2],inactive
same,outcome,[3],inactive
same,outcome,[4],inactive
same,outcome,[5],inactive
same,outcome,[6],inactive
same,outcome,[7],inactive
same,outcome,[8],inactive
same,outcome,[9],inactive
Cc1cn([C@H]2C=C[C@@H](CO)O2)c(=O)[nH]c1=O,outcome,[1],inactive
same,outcome,[2],inactive
same,outcome,[3],inactive
same,outcome,[4],inactive
same,outcome,[5],inactive
same,outcome,[6],inactive
same,outcome,[7],inactive
same,outcome,[8],inactive
same,outcome,[9],inactive
Cn1cnc2c1c(=O)[nH]c(=O)n2C,outcome,[1],inactive
same,outcome,[2],inactive
same,outcome,[3],inactive
same,outcome,[4],inactive
same,outcome,[5],inactive
same,outcome,[6],inactive
same,outcome,[7],inactive
same,outcome,[8],inactive
same,outcome,[9],inactive
